Only a selection was taken, and hits are over-represented in it overall.
NRP1-CendR mod: modulators of CendR peptide binding to human neuropilin-1 | O14786 | FAM-RPARPAR peptide binding to NRP-1, fluorescence polarization | inhibition, % at 25 µM | 0.85% of 360,000 active | AID 602438;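 active means inhibition or corrected inhibition above about 18%, plus a signal ratio from 0.5 to 1.5, limit read from the data, passing the limit was not always enough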
ALR H2O2 inh: human ALR oxidase inhibition via reduced H2O2; P55789; purified ALR, DTT oxidation, H2O2 HRP-luminol luminescence; inhibition, % (concentration not given with the values); 3.8% of 290,000 active;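 active means mean replicate inhibition above about 79%, with every replicate also reaching it, limit read from the data; inconclusive means only one of the two criteria met; inactive means mean below limit and not every replicate reaching it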
Target sequence (P55789 whole entry, looked up): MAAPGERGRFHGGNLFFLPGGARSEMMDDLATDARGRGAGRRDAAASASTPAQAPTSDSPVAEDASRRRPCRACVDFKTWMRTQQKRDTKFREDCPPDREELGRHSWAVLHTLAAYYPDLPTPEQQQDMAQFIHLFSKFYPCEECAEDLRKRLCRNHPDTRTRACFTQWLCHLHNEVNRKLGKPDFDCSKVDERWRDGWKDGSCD
ERp5 block: inhibitors of human ERp5; Q15084; ERp5 insulin aggregation, absorbance 650 nm, 90 min; inhibition, % at 9.99 µM; 0.05% of 350,000 active;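 active means mean replicate inhibition above about 25%, with every replicate also reaching it, limit read from the data, passing the limit was not always enough; inconclusive means only one of those two criteria met; inactive means neither criterion met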
Target sequence (Q15084 whole entry, looked up): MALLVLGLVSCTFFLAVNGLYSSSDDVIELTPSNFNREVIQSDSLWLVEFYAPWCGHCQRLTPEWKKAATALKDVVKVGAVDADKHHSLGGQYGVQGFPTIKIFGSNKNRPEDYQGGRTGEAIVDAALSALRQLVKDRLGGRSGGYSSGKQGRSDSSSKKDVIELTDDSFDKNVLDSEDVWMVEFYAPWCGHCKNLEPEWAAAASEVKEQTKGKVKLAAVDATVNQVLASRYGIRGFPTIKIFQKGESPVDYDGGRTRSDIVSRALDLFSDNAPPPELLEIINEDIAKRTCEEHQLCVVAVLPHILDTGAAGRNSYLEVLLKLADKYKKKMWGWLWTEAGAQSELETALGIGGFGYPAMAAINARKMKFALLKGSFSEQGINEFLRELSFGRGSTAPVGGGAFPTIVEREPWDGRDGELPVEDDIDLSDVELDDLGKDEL
PDI inh: blocks human protein disulfide isomerase activity; PDI insulin aggregation turbidity, A650, 90 min; inhibition, % at 10 µM; 0.052% of 350,000 active;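 active means mean inhibition across replicates of 30% or more, whatever share of single replicates reach that level; inconclusive means mean inhibition below 30% while every single replicate reaches 30%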
PglD DTNB: PglD (C. jejuni) enzyme inhibition; purified PglD enzyme, DTNB colorimetric CoA detection; inhibition, % at 12.5 µM; 0.098% of 360,000 active; in the data active means inhibition above about 16%, passing the limit was not always enough; inconclusive means no clear call, values can overlap the other calls
ARNT TACC3 PPI: disruptors of human ARNT/TACC3 interaction; AlphaScreen His-ARNT PAS-B/GST-TACC3 binding, luminescence; TACC3 fragment carries E629A point mutation; AID 623870; inhibition, % at 9.99 µM; 0.66% of 390,000 active;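 active means mean inhibition of replicates at least 50% and at least half of replicates each reaching 50%; inconclusive means half or more replicates reach 50% but mean below 50%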
Each line names hits and unclear results; the compound was inactive in the other large screens.

CC(C)NC(=O)CSc1nnc(-c2ccc3ncccc3c2)n1C	NRP1-CendR mod 25
O=C(C[C@@H]1C=C[C@H](NC(=O)Nc2cc(F)ccc2F)[C@H](CO)O1)Nc1ccc(-c2ccccc2)cc1	none (no result: NRP1-CendR mod, ALR H2O2 inh, ERp5 block, PDI inh)
COCCn1c(SCC(=O)Nc2cc(C)cc(C)c2)nnc1C(C)C	ALR H2O2 inh 100 (no result: ERp5 block, ARNT TACC3 PPI)
Oc1cccc2cc3cccc(O)c3c(O)c12	none (no result: ERp5 block)
COCC(=O)Nc1ccc2c(c1)OC[C@H](C)N(CC1CC1)C[C@@H](C)[C@@H](OC)CN(C)C2=O	none (no result: NRP1-CendR mod, ALR H2O2 inh, PDI inh)
Cc1ccc(NC(=O)/C(C#N)=N/Nc2ccc(C(=O)O)cc2)c(C)c1	ALR H2O2 inh 76
C[C@@H]1CCCCO[C@H](CN(C)C(=O)c2ccccc2)[C@H](C)CN([C@@H](C)CO)C(=O)c2cc(NC(=O)CCCCCC(=O)Nc3ccccc3N)ccc2O1	none (no result: NRP1-CendR mod, ALR H2O2 inh, PDI inh)
CCOC(=O)c1c(CSc2ccccc2)n(C)c2cc(Br)c(O)c(CN(C)C)c12	ALR H2O2 inh 84 (no result: PglD DTNB)
COc1ccc(-c2nc(CSCC(=O)NCc3ccc4c(c3)OCO4)c(C)o2)cc1OC	ALR H2O2 inh 99 (no result: PDI inh)
COc1cc([N+](=O)[O-])cc(/C=N/NC(=O)c2cc(C)nc3ccccc23)c1O	ARNT TACC3 PPI 64 (no result: PglD DTNB)
CN(Cc1nc2ccccc2[nH]1)Cc1nc(CC2CC2)no1	none (no result: ALR H2O2 inh, PglD DTNB)
COc1ccc(OC)c2[nH]c(=O)c(CCNS(=O)(=O)c3ccc(C)cc3)cc12	none (no result: ALR H2O2 inh, ERp5 block)
C=CCNC(=S)/C(=C(\[O-])c1ccc(Cl)cc1)[n+]1ccccc1	ALR H2O2 inh 98
CCOc1ccc(-c2cc(C(=O)Nc3ccc4c(c3)OCCO4)c3ccccc3n2)cc1	NRP1-CendR mod 56 (no result: ALR H2O2 inh, ERp5 block)
CCCc1c(C)[nH]c2ccccc2c1=O	none (no result: ERp5 block)
CCOC(=O)/C(=N\Nc1cccc(Cl)c1)Sc1nnc(-c2ccc(OC)cc2)n1C	ARNT TACC3 PPI 46 (no result: ERp5 block, PglD DTNB)
COc1ccc(CNC(=O)[C@@H]2CC=C[C@@H]3CCN(Cc4ccc(Cl)c(Cl)c4)C(=O)[C@@H]32)cc1	NRP1-CendR mod 30.1
CCN1CCN(C(c2cc3cccc(C)c3[nH]c2=O)c2nnnn2Cc2ccccc2)CC1 (stereo unspecified)	NRP1-CendR mod 39 (no result: ERp5 block)
O=C(COC(=O)c1ccc([N+](=O)[O-])s1)NCc1ccc(F)cc1	none (no result: ERp5 block)
CCCNC(=O)C[C@H]1C[C@H]2c3cc(N(C)C)ccc3O[C@H]2[C@H](CO)O1	none (no result: NRP1-CendR mod, ALR H2O2 inh, PDI inh, PglD DTNB, ARNT TACC3 PPI)
CCOC(=O)c1sc(N2C(=O)C(O)=C(C(=O)c3ccco3)C2c2cccc([N+](=O)[O-])c2)nc1C (stereo unspecified)	ALR H2O2 inh 91 (no result: ARNT TACC3 PPI)
O=C(NNC(=O)C1[C@H]2CCCC[C@@H]12)c1ccc(=O)oc1 (stereo partly specified)	ALR H2O2 inh 95.9
CN(C)CCCSc1nc2ccccc2s1	ALR H2O2 inh 99 (no result: PglD DTNB, ARNT TACC3 PPI)
O=C(CC1CC1)N1CC2(C1)[C@@H](c1ccccc1)[C@H](CO)N2CC1CCOCC1	none (no result: NRP1-CendR mod, ALR H2O2 inh, PDI inh, PglD DTNB, ARNT TACC3 PPI)
CO[C@@H]1CN(C)C(=O)c2cc(NC(C)=O)ccc2OC[C@H](C)N(C(=O)c2ccc(F)cc2)C[C@H]1C	none (no result: NRP1-CendR mod, ALR H2O2 inh, PDI inh)
C[C@@H]1CN([C@H](C)CO)C(=O)c2c(c3ccccc3n2C)-c2ccccc2CO[C@@H]1CN(C)Cc1cccnc1	none (no result: NRP1-CendR mod, ALR H2O2 inh, PDI inh)
Cc1ccc(C)c(NC2=C(Cl)C(=O)OC2OC(=O)c2ccco2)c1 (stereo unspecified)	none
O=C(COC(=O)Cn1cnc2ccccc21)Nc1ccc(Br)cc1	NRP1-CendR mod 32 (no result: ALR H2O2 inh, ARNT TACC3 PPI)
CCC(CC)c1nnc(NC(=O)[C@@H](NC(=O)c2cccc(C)c2)C(C)C)s1	none (no result: PglD DTNB)
COc1cccc2c1C(=N)c1c(O)c3c(c(O)c1C2=O)CC(O)(C(C)=O)CC3OC1CC(N)C(O)C(C)O1 (stereo unspecified)	ARNT TACC3 PPI 49 (no result: ALR H2O2 inh, ERp5 block, PglD DTNB)
COCC#Cc1ccc2c(c1)O[C@@H](CN(C)CC1CCOCC1)[C@@H](C)CN([C@@H](C)CO)S2(=O)=O	none (no result: NRP1-CendR mod, ALR H2O2 inh, PDI inh)
COc1ccc(N2CCN(Cc3nnnn3C3CCCCC3)CC2)cc1	NRP1-CendR mod 22.6 (no result: ARNT TACC3 PPI)
COc1cc(-c2cc(=O)c3c(O)c(OC)c(OC)cc3o2)cc(OC)c1O	ALR H2O2 inh 77 (no result: PDI inh)
CCOC(=O)Cn1nnnc1CN1CCN(c2ccc(OC)cc2)CC1	ALR H2O2 inh 91.7 (no result: PglD DTNB)
O=C1NCCC/C1=N/Nc1cc(F)ccc1F	none (no result: ALR H2O2 inh)
C[C@H]1CN([C@@H](C)CO)C(=O)c2cccc(NC(=O)Nc3ccc(F)cc3)c2O[C@@H]1CN(C)C	none (no result: NRP1-CendR mod, ALR H2O2 inh, PDI inh)
Cc1cc(=O)oc(C)c1C(=O)NCc1ccccc1	none (no result: ERp5 block)
C[C@H](CO)N1C[C@H](C)[C@H](CN(C)S(=O)(=O)c2ccccc2)Oc2ncc(C#CCN(C)C)cc2C1=O	none (no result: NRP1-CendR mod, ALR H2O2 inh, PDI inh)
C[C@H](CO)N1C[C@H](C)[C@@H](CN(C)C(=O)CC2CC2)Oc2ncc(C#C[C@@H](C)O)cc2C1=O	none (no result: NRP1-CendR mod, ALR H2O2 inh, PDI inh)
O=C(c1csc(Nc2ccccc2Cl)n1)N1CCCC1	ALR H2O2 inh 83.8 (no result: ERp5 block)
CN(C)c1ccc(NC(=O)COC(=O)c2cc(=O)c3ccccc3o2)cc1	ALR H2O2 inh 99 (no result: PglD DTNB)
COc1cc(C(=O)NC(C)Cc2ccccn2)ccc1OC1CCN(C(C)=O)CC1 (stereo unspecified)	NRP1-CendR mod 20 (no result: ALR H2O2 inh)
C[C@@H]1CN([C@@H](C)CO)C(=O)c2cc(NS(=O)(=O)c3ccc(F)cc3)ccc2O[C@@H]1CN(C)C	none (no result: NRP1-CendR mod, ALR H2O2 inh, PDI inh)
COc1ccc2c3c([nH]c2c1)[C@@H](CO)N(Cc1nccs1)CC31CN(C(=O)C2CCC2)C1	none (no result: NRP1-CendR mod, ALR H2O2 inh, PDI inh, PglD DTNB, ARNT TACC3 PPI)
CC(=O)NC1C(=O)N=C(SCC(=O)Nc2cccc(Cl)c2)NC1=O (stereo unspecified)	ALR H2O2 inh 99
CCOC(=O)C1CCN(C2=NC(=O)/C(=C/c3ccc(Cl)cc3)S2)CC1	ALR H2O2 inh 96
CCc1cc(C(=O)Cc2cnn(-c3ccccc3)c2)c(O)cc1O	none (no result: ERp5 block)
COCCNC(=O)C1Cc2cc(S(=O)(=O)N3CCCC3)ccc2N1C(C)=O (stereo unspecified)	NRP1-CendR mod 24
COc1ccc(S(=O)(=O)N(Cc2cccs2)C2CCCC2)cc1	ALR H2O2 inh 99 (no result: ERp5 block)
COc1cc(/C=C/CN2CCN(Cc3ccc(C)o3)C(CCO)C2)ccc1O (stereo unspecified)	ALR H2O2 inh 98 (no result: PglD DTNB)
COc1cccc(NC(=O)N[C@@H]2C=C[C@H](CC(=O)N3CCN(C)CC3)O[C@H]2CO)c1	none (no result: NRP1-CendR mod, ALR H2O2 inh, PDI inh)
Cc1cccc(NC(=O)Nc2cnccn2)c1	none (no result: PglD DTNB, ARNT TACC3 PPI)
O=C1NN(c2ccccc2)C(=O)/C1=C/c1coc2ccccc2c1=O	ALR H2O2 inh 97.3 (no result: ERp5 block, PglD DTNB)
Cn1c(=O)c2c(ncn2CC(=O)Nc2nc3ccc(F)cc3s2)n(C)c1=O	ALR H2O2 inh 99 (no result: ERp5 block)
C[C@H](CO)N1C[C@H](C)[C@@H](CN(C)C(=O)CC2CC2)Oc2ncc(-c3ccc(C#N)cc3)cc2C1=O	none (no result: NRP1-CendR mod, ALR H2O2 inh, PDI inh)
CCCC#Cc1ccc2c(c1)O[C@H](CN(C)C(=O)CN(C)C)[C@@H](C)CN([C@@H](C)CO)S2(=O)=O	none (no result: NRP1-CendR mod, ALR H2O2 inh, PDI inh)
OCC[C@@H]1C[C@@H](O)[C@H](O)[C@]2(CCCc3ccccc3O2)O1	none (no result: ARNT TACC3 PPI)
CC(C)n1c(NCc2ccc(N(C)C)cc2)nc2ccccc21	NRP1-CendR mod 29, ALR H2O2 inh 93 (no result: ERp5 block)
